The supplement of paper PMC9262897, “Low-cost anti-mycobacterial drug discovery using engineered E. coli” (Nature Communications, 2022)
Structures can show the parent of a compound that is named as a salt. ± gives the standard deviation of the averaged measurements.

Tested on: E. coli TESEC Alr+ wild-type control
Test: growth (OD600 after 10 h); higher = more growth (less inhibition)
Conditions: compound 0.1 mM; raw OD600 reference: median of DMSO wells 0.49, cell-free background 0.052
Description: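 TESEC Mtb Alr E. coli (ΔaraC ΔtolC ΔentC Δalr ΔdadX, arabinose-inducible Mtb Alr) or the Alr+ wild-type control strain, grown in defined M9-fructose medium without D-alanine in 96-well plates with Prestwick library compounds at 0.1 mM and 1% DMSO. Low Alr induction is 0.1 µM arabinose and high induction is 10 mM arabinose.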

| Compound | growth |
| --- | --- |
| COc1ccc2cc(CCC(C)=O)ccc2c1 [Nabumetone] | 0.485 ± 0.0083 |
| CCCCC(CC)CN1CN(CC(CC)CCCC)CC(C)(N)C1 (stereo not given) [Hexetidine] | 0.0454 ± 0.00058 |
| NC(N)=Nc1nc(CSCC/C(N)=N/S(N)(=O)=O)cs1 [Famotidine] | 0.465 ± 0.058 |
| Cc1cc2cc3c(C)cc(=O)oc3c(C)c2o1 [Trioxsalen] | 0.438 ± 0.0099 |
| CC(C)(C)NC[C@@H](O)COc1cccc2c1CCCC2=O [(+) -Levobunolol hydrochloride] | 0.546 ± 0.077 |
| CCCCC1(COC(=O)CCC(=O)O)C(=O)N(c2ccccc2)N(c2ccccc2)C1=O [Suxibuzone] | 0.521 ± 0.1 |
| CC(C)NCC(O)COc1cccc2[nH]ccc12 (stereo not given) [Pindolol] | 0.474 ± 0.048 |
| CCN(CC)CCNC(=O)c1cc(Br)c(N)cc1OC [Bromopride] | 0.428 ± 0.011 |
| OCCOCCN1CCN(C2=Nc3ccccc3Sc3ccccc32)CC1 [Quetiapine hemifumarate] | 0.486 ± 0.019 |
| CN(C)CCC(c1ccc(Br)cc1)c1ccccn1 (stereo not given) [Brompheniramine maleate] | 0.45 ± 0.043 |
| C[C@]12CC[C@H]3C(=CCc4cc(O)ccc43)[C@@H]1CCC2=O [Equilin] | 0.424 ± 0.0094 |
| CCCCc1oc2ccccc2c1C(=O)c1cc(I)c(OCCN(CC)CC)c(I)c1 [Amiodarone hydrochloride] | 0.58 ± 0.025 |
| CN(C)CCOC(=O)C(c1ccccc1)C1(O)CCCC1 (stereo not given) [Cyclopentolate hydrochloride] | 0.54 ± 0.099 |
| CN(C)CCC(c1ccccc1)c1ccccn1 (stereo not given) [Pheniramine maleate] | 0.455 ± 0.059 |
| CN(C)CCOc1ccc(/C(=C(/CCCl)c2ccccc2)c2ccccc2)cc1 [Toremifene] | 0.0478 ± 0.00064 |
| CCCOc1ccc2[nH]c(NC(=O)OC)nc2c1 [Oxibendazol] | 0.518 ± 0.085 |
| C[C@]12CCC(=O)C=C1C=C[C@@H]1[C@@H]2CC[C@@]2(C)[C@H]1CC[C@@]21CCC(=O)O1 [Canrenone] | 0.282 ± 0.014 |
| Cc1cn([C@H]2C[C@H](N=[N+]=[N-])[C@@H](CO)O2)c(=O)[nH]c1=O [Zidovudine, AZT] | 0.199 ± 0.0087 |
| CCCCC1C(=O)N(c2ccccc2)N(c2ccc(O)cc2)C1=O (stereo not given) [Oxyphenbutazone] | 0.436 ± 0.036 |
| Oc1c(Cl)cc(Cl)c2cccnc12 [Chloroxine] | 0.0623 ± 0.0012 |

| Compound | growth |
| --- | --- |
| COc1ccc(C2CNC(=O)C2)cc1OC1CCCC1 (stereo not given) [Rolipram] | 0.623 ± 0.011 |
| NCc1ccc(S(N)(=O)=O)cc1 [Mafenide hydrochloride] | 0.418 ± 0.046 |
| NS(=O)(=O)c1cc(Cl)c(Cl)c(S(N)(=O)=O)c1 [Dichlorphenamide] | 0.443 ± 0.011 |
| COC(=O)Nc1nc2cc(Sc3ccccc3)ccc2[nH]1 [Fenbendazole] | 0.56 ± 0.072 |
| CCOc1ccc2ccccc2c1C(=O)N[C@@H]1C(=O)N2[C@@H]1SC(C)(C)[C@@H]2C(=O)O [Nafcillin sodium salt monohydrate] | 0.6426 ± 0.0049 |
| Cc1c(NC(=O)c2cccnc2)c(=O)n(-c2ccccc2)n1C [Nifenazone] | 0.507 ± 0.062 |
| CC(COc1ccccc1)N(CCCl)Cc1ccccc1 (stereo not given) [Phenoxybenzamine hydrochloride] | 0.673 ± 0.025 |
| NCCCC[C@H](N[C@@H](CCc1ccccc1)C(=O)O)C(=O)N1CCC[C@H]1C(=O)O [Lisinopril] | 0.49 ± 0.035 |
| O=c1n(CCCN2CCN(c3cccc(Cl)c3)CC2)nc2ccccn12 [Trazodone hydrochloride] | 0.471 ± 0.043 |
| OCCN1CCN(CCCN2c3ccccc3Sc3ccc(C(F)(F)F)cc32)CC1 [Fluphenazine dihydrochloride] | 0.04827 ± 0.00025 |
| CCCC(=O)Nc1ccc(OCC(O)CNC(C)C)c(C(C)=O)c1 (stereo not given) [Acebutolol hydrochloride] | 0.46 ± 0.044 |
| Cn1c(=O)c2c(ncn2CCO)n(C)c1=O [Etofylline] | 0.509 ± 0.055 |
| CCc1cccc2c3c([nH]c12)C(CC)(CC(=O)O)OCC3 (stereo not given) [Etodolac] | 0.415 ± 0.021 |
| NC(=O)C(c1ccccc1)(c1ccccc1)[C@@H]1CCN(CCc2ccc3c(c2)CCO3)C1 [Darifenacin hydrobromide] | 0.403 ± 0.013 |
| COc1ccc2cc([C@@H](C)C(=O)O)ccc2c1 [(R) -Naproxen sodium salt] | 0.448 ± 0.03 |
| CC(C)(C)NC[C@H](O)COc1nsnc1N1CCOCC1 [Timolol maleate salt] | 0.51 ± 0.069 |
| CC(c1cc2ccccc2s1)N(O)C(N)=O (stereo not given) [Zileuton] | 0.457 ± 0.011 |
| Cc1cc(NS(=O)(=O)c2ccc(N)cc2)no1 [Sulfamethoxazole] | 0.45 ± 0.031 |
| NCCNCCNCCNCCN [Tetraethylenepentamine pentahydrochloride] | 0.4747 ± 0.0042 |
| CC(N)C12CC3CC(CC(C3)C1)C2 (stereo not given) [Rimantadine Hydrochloride] | 0.583 ± 0.077 |
